Screening data as filed in PubChem BioAssay.
PABP1 MLLE inh – blocks PAM2 peptide binding to the PABP1 MLLE domain; P11940; hit rate 0.36% among 360,000; GST-MLLE / FITC-PAM2 fluorescence polarization; inhibition, % at 20 µM; in the data active means inhibition above about 35%, passing the limit was not always enough
Target sequence (P11940 whole entry, looked up, the tested form may be a part): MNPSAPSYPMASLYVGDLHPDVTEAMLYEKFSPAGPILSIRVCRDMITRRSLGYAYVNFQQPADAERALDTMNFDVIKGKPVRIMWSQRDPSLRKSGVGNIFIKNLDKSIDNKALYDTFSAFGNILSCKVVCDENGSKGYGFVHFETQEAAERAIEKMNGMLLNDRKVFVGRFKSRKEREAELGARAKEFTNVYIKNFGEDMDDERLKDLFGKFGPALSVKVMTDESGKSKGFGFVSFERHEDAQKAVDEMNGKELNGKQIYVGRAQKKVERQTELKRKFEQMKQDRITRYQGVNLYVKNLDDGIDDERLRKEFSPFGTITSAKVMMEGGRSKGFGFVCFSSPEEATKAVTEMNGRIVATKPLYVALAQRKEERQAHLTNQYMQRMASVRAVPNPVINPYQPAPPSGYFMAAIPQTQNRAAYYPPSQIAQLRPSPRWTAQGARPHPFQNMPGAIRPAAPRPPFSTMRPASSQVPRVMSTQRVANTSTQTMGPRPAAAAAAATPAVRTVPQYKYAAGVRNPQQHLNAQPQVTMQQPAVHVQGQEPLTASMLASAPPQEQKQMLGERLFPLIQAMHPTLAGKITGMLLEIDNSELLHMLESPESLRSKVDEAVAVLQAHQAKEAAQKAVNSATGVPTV
Efflux pump mplx – inhibitors of Candida antifungal efflux pumps expressed in yeast. S. cerevisiae Candida pump triplex, Nile Red efflux. inhibition, % at 10 µM. hit rate 0.44% among 330,000. AID 485275;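 active means plate passing quality check with inhibition over a set limit, or well fluorescence over plate mean plus 4 SD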;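 further: Nile Red retained in pooled yeast measured as flow cytometry median fluorescence; higher means more Nile Red kept so more efflux inhibition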
ALR inh – human ALR oxidase inhibition via reduced H2O2; hit rate 3.8% among 290,000; P55789; inhibition, % (concentration not given with the values); AID 485317; purified ALR, DTT oxidation, H2O2 HRP-luminol luminescence;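 active means mean replicate inhibition above about 79%, with every replicate also reaching it, limit read from the data; inconclusive means only one of the two criteria met; inactive means mean below limit and not every replicate reaching it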
PABP FP inh – PABP-poly(A) binding inhibition; P11940; PABP-poly(A) RNA binding, fluorescence polarization; inhibition, % at 35 µM; hit rate 1% among 290,000; AID 2014;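 further: calls also rest on retests at 20 µM and on dose response follow-up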
SUMO HTRF inh – SUMOylation inhibition | P63279 | HTRF SUMOylation assay, SAE1/SAE2 + UBC9, in vitro | inhibition, % at 35 µM | hit rate 0.36% among 290,000 | AID 2006; in the data active means inhibition above about 50%, passing the limit was not always enough; inconclusive means no clear call, values can overlap the other calls
eIF4H FP inh – inhibitors of RNA binding by human eIF4H | Q15056 | eIF4H fluorescence polarization binding assay | inhibition, % at 35 µM | hit rate 0.94% among 290,000 | AID 2012;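 further: calls also rest on retests at 20 µM and on dose response follow-up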
Large screens that a line does not name were inactive. A selection: hits, their analogues and other compounds. The true share with any hit is near 4.7%. Unless noted, how the calls were made is not given here.

CC1(C)CC(=O)C=C(Nc2ccccc2N)C1	ALR inh 98.7
Cc1ccc(S(=O)(=O)N2CCN(C(=O)Cn3c(=O)cnc4ccccc43)CC2)cc1	none (no result: PABP FP inh, SUMO HTRF inh, eIF4H FP inh)
O=C1NC(=O)C2C1C(c1cccs1)NN2Cc1ccccc1 (configuration not stated)	ALR inh 98
CCOC(=O)C1=C(c2ccccc2)N=c2s/c(=C\c3ccco3)c(=O)n2C1c1cccs1 (configuration not stated)	none
Cc1ccc(S(=O)(=O)OCC(=O)Nc2ccc(C(=O)O)c(O)c2)cc1	PABP1 MLLE inh 44 (no result: Efflux pump mplx, ALR inh, PABP FP inh, SUMO HTRF inh, eIF4H FP inh)
C=CCOc1c(Br)cc(/C=N/Nc2ccc(C(=O)O)cc2)cc1OCC	ALR inh 97.4
O=c1c2c3c(sc2n(CCN2CCCC2)c(=O)n1Cc1ccco1)CCCCC3	none
O=C(CNC(=O)c1ccccc1)Nc1cccc(C(F)(F)F)c1	none
c1ccc(-c2nc3cnccn3c2Nc2ccc3c(c2)OCCO3)cc1	none (no result: ALR inh)
Cc1oc(-c2ccccc2Cl)nc1CS(=O)CC(=O)NCCc1ccccc1 (configuration not stated)	ALR inh 99
CC(=O)N1CC(C(=O)Nc2ccc3c(c2)OCO3)Oc2ccccc21 (configuration not stated)	none (no result: PABP FP inh, SUMO HTRF inh, eIF4H FP inh)
O=C1CCCc2cc3c(cc21)CC1(C3)Cc2cc3c(cc2C1)C(=O)CCC3	SUMO HTRF inh 82
COc1ccc(N(CCN2C(=O)c3ccccc3C2=O)C(=O)c2cccc([N+](=O)[O-])c2)cc1	PABP FP inh 71.7, eIF4H FP inh active (no result: ALR inh)
COc1ccc2nc3cccc(OC)c3nc2c1	none (no result: ALR inh)
CC(=O)O[C@@H]1C[C@@]2(C)[C@@H](CC[C@H]2[C@@H](C)/C=C\CC(C)C)C2=C[C@@H](O)[C@@]3(O)C[C@@H](O)[C@H](O)C[C@]3(CO)[C@]21O	none (no result: Efflux pump mplx, ALR inh, PABP FP inh, SUMO HTRF inh, eIF4H FP inh)
O=C(NC(=S)Nc1cccnc1)c1cccc(Cl)c1	PABP1 MLLE inh 43 (no result: Efflux pump mplx, ALR inh, PABP FP inh, SUMO HTRF inh, eIF4H FP inh)
N#Cc1c(-c2cccs2)nc(SCC(=O)c2cccs2)[nH]c1=O	ALR inh 98
O=C(NCc1ccco1)c1cc2c(s1)CSC2	ALR inh 99 (no result: PABP1 MLLE inh)
Cc1ccc(C(=O)Nc2sc3c(c2C(=O)NCc2ccco2)CCCC3)cc1	SUMO HTRF inh 73
O=c1c2cc(N3CCOCC3)ccc2[nH]c(=S)n1Cc1cccc(Cl)c1	none (no result: ALR inh)
COc1ccccc1S(=O)(=O)Cc1ccc(C(=O)N2CCCC2)o1	ALR inh 93.4
NC(=O)/C(N=Nc1ccccc1)=N/Nc1ccccc1	none (no result: PABP FP inh, SUMO HTRF inh, eIF4H FP inh)
O=C1CC(c2ccco2)CC(O)=C1C=NCCN1CCNCC1 (configuration not stated)	PABP FP inh 62, eIF4H FP inh 95
COc1ccccc1C=NN=Cc1ccccc1OC	none (no result: Efflux pump mplx, ALR inh, PABP FP inh, SUMO HTRF inh, eIF4H FP inh)
CCCCC(=O)NNC(=O)N1c2ccccc2Sc2ccccc21	ALR inh 98.8
O=C(NNC(=O)c1cc2cc(Br)ccc2oc1=O)c1ccc(O)cc1	none
CC(=O)c1c(C)[nH]c(C(=O)OCC(=O)Nc2ccccc2Cl)c1C	none
CC(=O)Nc1ccc(SC[C@H](Cc2ccccc2)N2CCN(CCc3ccccc3)CCC2=O)cc1	none (no result: Efflux pump mplx, ALR inh)
CC1CN(C(=O)CCC(=O)NCc2ccccc2Cl)c2ccccc2S1 (configuration not stated)	none
Cc1ccc(C(=O)NCC(=O)Nc2cccc(C(F)(F)F)c2)cc1	eIF4H FP inh active (no result: ALR inh)
CNC(=S)N/N=C/c1ccc(N(C)C)cc1	ALR inh 99
COc1ccc(N2CCN(C(=O)CN(C)S(=O)(=O)c3cccs3)CC2)cc1	ALR inh 99
COc1cccc(/C=C2\Oc3cc(OCC(=O)N4Cc5ccccc5C[C@H]4C(=O)O)ccc3C2=O)c1	ALR inh 99
COc1ccc(-n2nc(C(=O)c3cccs3)cc(-c3nc4ccccc4[nH]3)c2=N)cc1	none (no result: ALR inh)
Cc1sc2ncnc(Nc3ccc(N4CCOCC4)cc3)c2c1-c1ccccc1	PABP FP inh 120, eIF4H FP inh inconclusive
CCc1ccc(C(=O)COC(=O)C2=NN(c3ccccc3)C(=O)CC2)cc1	none (no result: PABP FP inh, SUMO HTRF inh, eIF4H FP inh)
c1cncc(CNCc2ccco2)c1	none
O=C(c1cc(S(=O)(=O)N2CCCCC2)ccc1F)N1CCCCC1	ALR inh 83.4
C=CCOC(=O)/C=C/C(=O)NC(N)=O	ALR inh 98.4
CCc1nn(CC(=O)NCCCN2CCOCC2)c(=O)c2cc3c(OC)cccc3n12	none (no result: Efflux pump mplx, ALR inh, PABP FP inh, SUMO HTRF inh, eIF4H FP inh)
Cc1ccc2c(c1)C(=O)C(=O)N2CC(=O)Nc1ccccc1NC(=O)c1ccccn1	none
O=C(O)c1cnc(-c2ccccc2)nc1Sc1cccc(Cl)c1	ALR inh 96
CCOC(=O)c1c(/N=C/N(C)C)sc(/C=N/Nc2ccccc2)c1-c1ccccc1Cl	PABP FP inh 95
Cc1cc(NS(=O)(=O)c2ccc(NC(=S)NC(=O)c3ccc(F)cc3)cc2)no1	PABP1 MLLE inh 40
